Screening results from PubChem.
GalR3 antag: antagonists of human GalR3; O60755; inhibition, % at 3 µM; HEK293 GalR3-CNG cAMP membrane potential fluorescence; galR3 body fused to GalR1 C-terminus; 360,000 compounds, 0.44% hits; AID 651719;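 active = inhibition above the screen-wide average plus 3 SD, cut at about 13% in these data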;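 note: forskolin and galanin both at EC90 stimulate the cells; cAMP rise reported by CNG channel membrane potential dye signal; 0% = forskolin plus galanin with DMSO and 100% = forskolin alone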
Target sequence (O60755 1-299 limits assumed): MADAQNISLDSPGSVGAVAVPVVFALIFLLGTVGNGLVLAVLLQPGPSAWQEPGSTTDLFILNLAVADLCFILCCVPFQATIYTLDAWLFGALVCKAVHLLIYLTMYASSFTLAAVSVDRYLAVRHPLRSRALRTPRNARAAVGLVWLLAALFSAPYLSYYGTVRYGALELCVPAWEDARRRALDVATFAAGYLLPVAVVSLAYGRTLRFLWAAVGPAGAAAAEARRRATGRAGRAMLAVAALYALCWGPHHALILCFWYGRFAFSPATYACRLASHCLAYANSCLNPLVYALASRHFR
NR2F2 inh: inhibitors of human COUP-TFII (NR2F2); AID 686940; inhibition, % at 8.6 µM; 370,000 compounds, 0.7% hits; P24468; HEK293T NGFI-A luciferase reporter, luminescence;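 active = inhibition above a per-plate cutoff, mean inhibition of test wells between control levels plus 3 SD, cut at about 38% in these data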;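 note: cells cotransfected with COUP-TFII expression vector driving the NGFI-A reporter; 0% = median of COUP-TF2 test wells and 100% = reporter-only cells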
697 NFkB inh: lowers PMA/ionomycin-induced NF-kB signal in 697 B cells; 697 B-cell NF-kB luciferase reporter, 16 h; inhibition, % at 4 µM; 330,000 compounds, 0.33% hits; AID 435022; in the data active = inhibition above about 35%
Gli-Sufu block: blocks Gli-Sufu signaling in a luciferase reporter. AID 588413. 340,000 compounds, 0.74% hits. inhibition, % at 5 µM. Sufu-KO-LIGHT fibroblasts, Gli luciferase reporter luminescence;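 active = inhibition above about 55%, limit read from the data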;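 note: 0% = DMSO-treated cells and 100% = wells with medium but no cells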
Jurkat NFkB inh: inhibitors of the PMA/ionomycin-induced NF-kB reporter in Jurkat cells | PMA/ionomycin-induced NF-kB luciferase reporter, luminescence | inhibition, % at 4 µM | 330,000 compounds, 0.53% hits | AID 435003; in the data active = inhibition above about 50%
Jurkat NFkB conf: inhibitors of the PMA/ionomycin-induced NF-kB reporter in Jurkat cells, retest; Jurkat NF-kB luciferase, 16 h; AID 435020; 2,700 compounds, 27% hits; shares compounds with Jurkat NFkB inh; inhibition, % at 4 µM;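 active = inhibition reaching about 45% at 4 µM in either replicate, limit read from the data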;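 note: plate controls were PMA/ionomycin stimulated DMSO wells for no effect and unstimulated DMSO wells for full effect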
The depositor's hits bear a star; . = not tested or not shown. Shown are actives, neighbours in structure and some others; about 2% of the full set was active somewhere.

SMILES	GalR3 antag	NR2F2 inh	697 NFkB inh	Gli-Sufu block	Jurkat NFkB inh	Jurkat NFkB conf
Nc1nc(N2CCN(Cc3ccccc3)CC2)n[nH]1	-5	12	9	24	10	.
O=C(NCCOc1ccccc1)c1cc([N+](=O)[O-])ccc1N1CCOCC1	-11	-4	-66	.	60*	57*
CC(C)(C)OC(=O)NCc1ccccc1/C=C/S(=O)(=O)NCc1ccccc1	.	-12	.	.	.	.
COc1ccc(-n2c(SCC(=O)NNC(=S)Nc3ccc(C)cc3)nnc2-c2ccccc2)cc1	.	-29	.	.	.	.
Cc1cc(C)c(O)c(-c2cc(C(=O)Nc3cccnc3)[nH]n2)c1	-6	-10	14	-27	-8	.
CCc1ccc(CCNC(=O)OC2CCC23CCC(c2ccccc2)CC3)cc1 (stereo not given)	.	-5	.	.	.	.
O=C(Nc1nc2ccccc2s1)NC1CCCCC1	-10	-64	-133	-124	-179	-112
Cc1ccc(S(=O)(=O)N2c3ccccc3C[C@H]2CCC(=O)c2ccccc2)cc1	.	0	.	.	.	.
O=c1c2ccccc2nc2sc(Nc3ccc(F)cc3)nn12	-2	-65	-154	-68	-157	-42
CCc1ccc(NC(=O)C(=S)NC2CCCCC2)cc1	1	-57	-133	-29	-182	-76
CCOC(=O)C1=C(C(=O)OCC)C2N(Cc3ccc(C#N)cc3)c3ccccc3[C@@]23C[C@@H](C(=O)OC)N(S(=O)(=O)c2ccc(C)cc2)C3=N1 (stereo not given in full)	8	-4	.	.	.	.
COC(=O)[C@]12CCCCC=C1N(Cc1ccc(OC)cc1)C(=O)[C@@H]2CC(=O)N1CCSCC1	.	-11	.	.	.	.
CCOC(=O)C1=C(C)NC(SC)=C(C#N)C1CC(C)C (stereo not given)	-4	-1	-66	-6	57*	17
CN1C(=O)C(=O)N2C(=C[C@]3(c4c[nH]c5ccccc45)c4ccccc4N[C@H]23)C1=O	.	5	.	.	.	.
CSc1ccc(S(=O)(=O)N2c3ccccc3CC2C)cc1 (stereo not given)	-2	7	-4	1	55*	27
CCCCNC(=O)C1CCCN1C(=O)Nc1ccc2c(c1)OCO2 (stereo not given)	.	-29	.	.	.	.
O=C(NC1CCCC1)C1(C(=O)C2CC2)CC(c2ccccn2)=NO1 (stereo not given)	.	-21	.	.	.	.
Cc1ccc(C)c(CSc2nc3[nH]ncc3c(=O)[nH]2)c1	-2	-10	-30	27	66*	46
CCOC(=O)c1cccc(NC(=O)Nc2ccc(OCC)cc2)c1	-1	-31	-54	-84	-25	.
COc1cc(/C=N/NC(=O)c2cccc([N+](=O)[O-])c2)cc(OC)c1O	2	2	15	1	-10	.
CCc1ccc(CCC(=O)Nc2ncc(Cc3ccccc3Cl)s2)o1	-6	-46	-58	20	66*	2
CCOC(=O)c1sc(NC(=O)Nc2ccccc2)cc1C	-3	-65	-233	-127	-171	-139
CCCNC(=O)c1nnsc1S(=O)c1ccc(Cl)cc1 (stereo not given)	3	-7	2	14	59*	17
Cn1cccc1/C=N/NC(=O)c1cc(-c2cccs2)nc2ccccc12	-2	12	-15	-1	53*	4
Cc1ccc(NC(=O)Nc2nnc(-c3ccncc3)s2)cc1C	-9	-10	-33	-13	-20	.
SMILES	GalR3 antag	NR2F2 inh	697 NFkB inh	Gli-Sufu block	Jurkat NFkB inh	Jurkat NFkB conf
C#CCOc1ccc(C2C3=C(COC3=O)Nc3cc4c(cc32)OCO4)cc1OC (stereo not given)	3	-53	.	-19	.	.
CC(c1nccs1)N(C)C(=O)CCc1nnc(-c2ccc(-c3ccccc3)cc2)o1 (stereo not given)	-4	11	-7	-5	-7	.
COc1ccc([C@H]2CC(=O)C=C(c3cc(C)ccc3OC)C2)cc1	-5	5	-12	1	58*	26
Nc1ccc(C(=O)OCCCc2nc3cc4ccccc4cc3[nH]2)cc1	-6	-35	-38	-4	1	.
CC(C)CN=CC1=C(O)c2ccccc2C1=O	-2	-42	-103	-17	-66	.
O=C(N/N=C/c1ccccn1)c1ccc(Cl)c(Cl)c1	-4	3	3	.	70*	-2
Cc1ccc(O)c(NC(=O)c2cc(-c3cccs3)on2)c1	-10	-23	-45	4	88*	17
